# Assay outcomes as filed in PubChem.
# POLH inh = inhibitors of human DNA polymerase eta; recombinant Pol eta, fluorescent DNA replication assay; Potency, µM (top dose mostly 114 µM), inactives show at the top dose activity change, negative = inhibition, hits mostly inhibitors; 390,000 compounds, 1.2% hits; further: potency means the concentration at half of the fitted maximal effect; on the % scale 0 is the no-effect control and ±100 the full control effect
#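 Fluorescent replication assay: 50 nM final substrate added after a 15 min room-temperature compound preincubation with 10 nM enzyme. Signal taken at 0 min and again at 10 min.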
# Pol kappa inh = inhibitors of human DNA polymerase kappa. Q9UBT6. purified Pol kappa, fluorescent DNA synthesis assay, 10 min. Potency, µM (doses to about 107 µM), for inactives: top-dose activity, negative = inhibition, usual class: inhibitors. 400,000 compounds, 0.53% hits. AID 588579; further: potency means the concentration at half of the fitted maximal effect; on the % scale 0 is the no-effect control and ±100 the full control effect
#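 10 nM Pol kappa preincubated 15 min at room temperature with compounds, then reaction started with substrate at 50 nM final. Fluorescence read kinetically at 0 and 10 min; buffer-only wells served as negative control.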
# 12-LOX inh = blocks human arachidonate 12S-lipoxygenase; P18054; purified 12hLO, xylenol orange hydroperoxide absorbance; Potency, µM (highest dose often 108 µM), without a hit: at the top dose activity change, negative = inhibition, usual class: inhibitors; 580,000 compounds, 1.1% hits; further: potency means the concentration at half of the fitted maximal effect; on the % scale 0 is the no-effect control and ±100 the full control effect
#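 Hydroperoxide product was detected by ferrous iron/xylenol orange as the 573 to 405 nm absorbance ratio. Arachidonic acid at 40 uM (final) was turned over for 30 min at room temperature by 150 nM human 12hLO, pH 7.0 Hepes buffer, after 15 min compound preincubation.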
# Pol beta inh = inhibitors of human DNA polymerase beta | Potency, µM (highest dose often 114 µM), inactives show at the top dose activity change, negative = inhibition, hits mostly inhibitors | 340,000 compounds, 1.3% hits | Pol beta primer extension/strand displacement, fluorescence kinetic | AID 485314 | P06746; further: potency means the concentration at half of the fitted maximal effect; on the % scale 0 is the no-effect control and ±100 the full control effect
#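 Pol beta (10 nM) was preincubated with compound for 15 min at room temperature. The reaction was then started with 50 nM substrate and read immediately and after a further 10 min at room temperature.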
# PI5P4K alpha inh = PI5P4K alpha (human) kinase inhibition. max response, %. 330,000 compounds, 1.2% hits. AID 652105. PI5P4Kalpha enzyme, ADP-Glo luminescence, 60 min; active compounds read low; active means max response of -50% or lower; inconclusive means between -30% and -50%; inactive means -30% or higher; further: value at the top dose of about 77 µM; on the % scale 0 is the no-effect control and ±100 the full control effect
# Target sequence (P48426 whole entry, looked up): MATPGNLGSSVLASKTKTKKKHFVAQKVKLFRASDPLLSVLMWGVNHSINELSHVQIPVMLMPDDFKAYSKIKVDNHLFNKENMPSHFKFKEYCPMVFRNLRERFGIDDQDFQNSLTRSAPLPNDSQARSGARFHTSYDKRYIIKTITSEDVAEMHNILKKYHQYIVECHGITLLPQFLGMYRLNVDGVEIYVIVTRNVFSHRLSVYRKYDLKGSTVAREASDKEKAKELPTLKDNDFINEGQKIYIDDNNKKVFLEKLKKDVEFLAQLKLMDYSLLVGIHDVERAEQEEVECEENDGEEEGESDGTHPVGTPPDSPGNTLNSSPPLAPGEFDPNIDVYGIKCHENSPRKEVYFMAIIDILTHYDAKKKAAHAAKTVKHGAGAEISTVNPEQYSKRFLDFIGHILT
#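 Luminescence from ADP-Glo served as readout of PI5P4Kalpha activity in a qHTS format. Reaction: enzyme, substrate, compound, ATP at 5 microM final, 60 min at RT.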
# POLI inh = blocks human DNA polymerase iota activity | Pol iota fluorescent replication assay, 10 min | Potency, µM (titrated, usually from 115 µM), without a hit: top-dose activity, negative = inhibition, hits mostly inhibitors | 390,000 compounds, 1% hits; further: potency means the concentration at half of the fitted maximal effect
#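 Pol iota at 10 nM preincubated 15 min with compounds at room temperature; reaction started with fluorescent substrate, 50 nM final. Fluorescence read kinetically at 0 and 10 min; buffer-only wells as negative control.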
# * = called active by the depositor; ? = inconclusive; · = no result shown; ! = a repeat was not active; [ ] = remark or other dose. Hits are enriched below; roughly 2.9% of the tested compounds scored in any of these assays. Unless noted, the call rests on the fitted dose curve; in most records, active means well fitted inhibition curve with a large enough effect; inconclusive means small, poorly fitted or top-dose-only effect, or another doubt; inactive means no such curve, though single readings can be large or run the other way.
SMILES,POLH inh,Pol kappa inh,12-LOX inh,Pol beta inh,PI5P4K alpha inh,POLI inh
Cc1ccc(NC(=S)/N=C(\N)Nc2nc(C)c3cc(C)c(C)cc3n2)cc1C,-13%,-9%,35µM*,-24%,7,19%
COc1ccc(C2=NOC(C(=O)NCc3ccccn3)C2)cc1 (configuration not stated),-2%,-20%,-1%,2%,?,29%
Cc1cc(=S)[nH]c2c(C)cccc12,-11%,-5%,1.1µM*!,14%,-10,5%
Cc1cc(Br)ccc1NC(=O)C1C2CCC(O2)C1C(=O)O (configuration not stated),-7%,9%,5µM*,10%,5,17%
O=c1cc(CN2CCN(Cc3ccccc3)CC2)c2ccc(O)c(O)c2o1,10µM*,?,?,2.5µM*,28,?
COc1cccc(C=C2SC(=S)NC2=O)c1,12%,-4%,-10%,·,-60*,-17%
COc1ccc(NC(=O)C2CCCN2S(=O)(=O)c2ccc3nc(-c4ccccc4)[nH]c3c2)cc1 (configuration not stated),0%,2%,-18%,-6%,·,-7%
COC(=O)C1=C(c2ccccc2)c2cc(Cl)ccc2S(=O)(=O)N1CC(=O)Nc1cccc(C)c1,·,·,-62%,·,·,·
Cc1cc(=O)oc2cc(OCC(=O)Nc3ccc4ccccc4c3)ccc12,·,·,-2%,·,·,·
O=C(Nc1ccc([N+](=O)[O-])cc1)c1ccccc1F,-11%,0%[60.1 µM],2%,31%,9,-4%
Cc1ccccc1N1CCN(C2CCCN(C(=O)CCn3cnnn3)C2)CC1 (configuration not stated),-8%,-17%,488%,35µM*,-5,-13%
O=C1C=C(Nc2ccc(F)cc2)c2ccccc2C1=O,?,-16%,-24%,·,-9,1%
O=C(O)CC1(CC(=O)Nc2ccccc2N2CCOCC2)CCCC1,-16%,-3%,?,10µM*,-4,28%
COc1ccc(-c2cn(CCO)c(-c3ccncc3)n2)cc1,1%,-1%,-49%,·,-1,21%
COc1ccccc1NC(=O)C(C)OC(=O)C1CC(=O)N(c2ccc3c(c2)OCCO3)C1 (configuration not stated),-5%,-1%,-8%,36%,2,39%
CCCC[N+](CCCC)(CCCC)CCCC,·,·,11µM*,·,·,·
Cc1cccc(NC(=O)CSc2nc3cc([N+](=O)[O-])ccc3o2)c1,·,·,32µM*,·,·,·
CCOC(=O)c1c(N2C(=O)CC(Sc3ccccc3C(=O)O)C2=O)sc2c1CCCC2 (configuration not stated),-17%,-12%,16µM*,37%,-12,37%
CC(C)Oc1cccc(C(=O)NC(=S)Nc2cccc(NC(=O)c3ccccc3Cl)c2)c1,-11%,-6%,10µM*,-2%,1,0%
CCCCCCC/C=C/C=O,·,·,15%[176 µM],·,·,·
CC(=O)Nc1ccc(-c2nccc3[nH]nc(-c4cccc(C(F)(F)F)c4)c23)cc1,·,·,-8%,·,·,·
Cc1cc(C)cc(-n2c(C)c(C)n3c4c(=O)[nH]c(=O)n(C)c4nc23)c1,·,·,-2%,·,·,·
CC(C)(C)S(=O)N1Cc2cc(C(=O)N3CCOCC3)nc(-c3cccc(Br)c3)c2[C@@H]1CCO (some centres not stated),·,·,5µM*,·,-3,·
Cc1ccc(Cn2c(SCC(=O)NCc3ccco3)nc3ccsc3c2=O)cc1,6%,-24%,-8%,-21%,·,100µM*
CC(=O)c1ccc(-c2cnc3c(NC=O)cc(-c4ccc(C(=O)NC5CC5)cc4)cn23)cc1,·,·,7%,·,-68*,·
SMILES,POLH inh,Pol kappa inh,12-LOX inh,Pol beta inh,PI5P4K alpha inh,POLI inh
N#Cc1nc(-c2ccccc2)oc1NCC(c1cccs1)N1CCOCC1 (configuration not stated),·,·,13%,·,·,·
CCn1c2ccccc2c2n[nH]c(=S)nc21,-3%,-6%,9%,-8%,-14,-13%
Cc1nc(-n2nc(C)c(Cl)c2C)sc1C(=O)Nc1ccc(F)cc1,·,·,14%,·,·,·
CC(C)Sc1nnc(NC(=O)c2ccco2)s1,89µM*,-17%,-11%,-22%,-7,?
Brc1ccccc1-c1nn2c(Cn3cnc4ccccc43)nnc2s1,·,·,11µM*,·,·,·
O=C(CSc1nc(-c2ccccc2)nc2cc(=O)[nH]n12)Nc1cccc(C(F)(F)F)c1,·,·,0%,·,·,·
Oc1ccc(Nc2nc(-c3ccccc3O)nc3ccccc23)cc1,-21%,5%,28µM*!,?,2,-18%
CCc1ccc(-c2nc(CSCC(=O)NCc3cccs3)c(C)o2)cc1,·,·,14%,·,·,·
CC(C)c1noc(Cn2c(=O)c(C#N)cn(C3CC3)c2=O)n1,·,·,6%,·,·,·
CN(C)/C=C/C(=O)c1ccc2noc(-c3cccc(F)c3)c2c1,-26%,4%,?,21%,-66*,-15%
CC(C)=CCCC(C)=CCCC(C)=CCSc1ccccc1C(=O)O,·,·,-32%[57.4 µM],·,·,·
COc1cc(-c2cccs2)cc(=O)c2c(C)oc(C)c12,-9%,-17%,?,14µM*,·,?
Cc1c(S(=O)(=O)c2ccccc2)c(N)n(Cc2cccs2)c1C,·,·,-15%,·,·,·
O=C(NC1CCCCC1)C(Nc1ccccc1)c1ccccc1F (configuration not stated),·,·,1%,·,·,·
CCCC[C@]12Cc3cc(C#N)ccc3C(O1)c1c(c3cc(F)ccc3oc1=O)O2,·,·,·,1%[22.9 µM],·,·
CCC(C(=O)O)n1c(C(F)(F)F)nc2ccccc21 (configuration not stated),-7%,1%,?,4%,-5,11%
CCOC(=O)c1sc(NC(=O)c2cccc(S(=O)(=O)N3CCN(C)CC3)c2)cc1C,-5%,-5%,45µM*,-1%,-1,-9%
O=C(O)CCc1ccc(-c2ccccc2)n1Cc1ccco1,16µM*,?,?,-2%,?,?
COc1ccc(C(=O)NNC(=O)C(=O)/C=C(\O)c2ccc(C)cc2)cc1,-27%,-1%,35µM*,0%,-1,-16%
O=C(Cc1ccc(Cl)cc1)N1CCC2(CC1)NC(=O)N(c1ccc(F)cc1)N2,·,·,2.5µM*,·,·,·
